Molecules are shown by their SMILES. The whole screen tested about 310,000 compounds, of which about 14,000 (4.5%) showed an effect of 50% or more. The effect is printed as a negative number. This excerpt belongs to a sample that is enriched for strong results.
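Further: peak tail current of the secondary pulse compared with the same well before compound.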

This assay deals with human ether-à-go-go-related gene (hERG) potassium channel (human, UniProt Q12809). Nature of the assay: primary screen, population patch clamp on CHO cells stably expressing hERG; higher = less effect of the substance.
human ether-à-go-go-related gene (hERG) potassium channel, sequence (Q12809 whole entry, looked up): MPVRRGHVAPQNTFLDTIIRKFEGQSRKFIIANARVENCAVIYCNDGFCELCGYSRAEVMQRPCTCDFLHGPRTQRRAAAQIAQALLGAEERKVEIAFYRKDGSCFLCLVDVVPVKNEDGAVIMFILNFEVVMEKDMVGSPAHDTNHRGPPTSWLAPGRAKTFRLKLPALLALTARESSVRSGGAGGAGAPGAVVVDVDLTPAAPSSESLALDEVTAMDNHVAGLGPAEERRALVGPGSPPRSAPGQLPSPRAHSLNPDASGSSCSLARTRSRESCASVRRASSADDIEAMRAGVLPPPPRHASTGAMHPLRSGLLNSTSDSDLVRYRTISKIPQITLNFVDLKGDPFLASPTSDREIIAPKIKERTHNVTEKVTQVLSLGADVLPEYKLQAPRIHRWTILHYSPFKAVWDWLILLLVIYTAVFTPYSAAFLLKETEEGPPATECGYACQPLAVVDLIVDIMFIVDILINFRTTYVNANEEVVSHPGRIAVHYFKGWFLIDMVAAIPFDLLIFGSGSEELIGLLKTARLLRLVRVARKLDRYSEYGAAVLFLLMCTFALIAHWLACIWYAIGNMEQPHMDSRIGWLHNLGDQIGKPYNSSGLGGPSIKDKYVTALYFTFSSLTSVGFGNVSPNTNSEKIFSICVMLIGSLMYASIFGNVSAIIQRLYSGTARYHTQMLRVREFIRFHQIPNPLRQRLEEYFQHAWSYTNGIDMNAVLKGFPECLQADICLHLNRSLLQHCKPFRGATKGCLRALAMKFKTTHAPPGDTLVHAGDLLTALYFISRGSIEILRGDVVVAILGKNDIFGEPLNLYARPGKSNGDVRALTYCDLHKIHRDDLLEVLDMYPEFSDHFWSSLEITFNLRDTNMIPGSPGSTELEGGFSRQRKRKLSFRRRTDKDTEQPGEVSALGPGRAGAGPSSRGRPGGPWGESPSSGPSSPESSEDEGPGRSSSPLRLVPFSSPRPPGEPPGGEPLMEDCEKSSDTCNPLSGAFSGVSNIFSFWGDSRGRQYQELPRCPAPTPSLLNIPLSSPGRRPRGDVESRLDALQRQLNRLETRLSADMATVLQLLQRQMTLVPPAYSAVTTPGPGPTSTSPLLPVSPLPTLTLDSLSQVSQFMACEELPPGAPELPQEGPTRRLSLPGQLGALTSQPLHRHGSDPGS
As for `Cc1nc(N2CCN(Cc3ccccc3)CC2)nc2c1C(=O)CC(C)C2` (centres unmarked), the “hERG current change (%, negative = inhibition) at 10uM” value is on record as -5.32%.

In the case of `CCOC(=O)c1[nH]c(C)c(C(=O)OCC(=O)N(CC)C2CCS(=O)(=O)C2)c1C` (centres unmarked), the “hERG current change (%, negative = inhibition) at 10uM” value came to -8.58%.

For the compound `CCN(CC)S(=O)(=O)c1ccc2c(c1)c(=O)c(C(=O)NCCCN(C)c1ccccc1)cn2C`, the “hERG current change (%, negative = inhibition) at 10uM” value came out at -12.2%.

With `O=C(CC1CCCC1)Nc1cc(C(F)(F)F)ccc1-n1cncn1`, the “hERG current change (%, negative = inhibition) at 10uM” value is on record as -10.4%.

With `O=C(N/N=C/c1ccoc1)c1cc(Br)ccc1O`, the “hERG current change (%, negative = inhibition) at 10uM” value is listed as 14.2%.

For the compound `CCOC(=O)C1(CCOc2ccccc2)CCN(Cc2cc(OC)ccc2OC)CC1`, the “hERG current change (%, negative = inhibition) at 10uM” value is given as -73.2%.

With `Cn1ncc(Br)c1NC(=O)Nc1ccc(OC(F)(F)F)cc1`, the “hERG current change (%, negative = inhibition) at 10uM” value was 8.82%.

Turning to `COC1=C(Nc2ccccc2OC)C(=O)c2ccccc2C1=O`, the “hERG current change (%, negative = inhibition) at 10uM” value is given as 0.0125%.

Regarding `CCNC(=S)N(CCc1cccc(C)c1)Cc1cc2cc(OC)c(OC)cc2[nH]c1=O`, the “hERG current change (%, negative = inhibition) at 10uM” value is reported as -22.4%.

`Cc1ccccc1CNC(=O)/C=C\C(=O)O`: the “hERG current change (%, negative = inhibition) at 10uM” value is given as 3.23%.

As for `CC(=O)Nc1ccc(S(=O)(=O)NNC(=O)c2ccc(S(=O)(=O)N3CCCCC3)cc2)cc1`, the “hERG current change (%, negative = inhibition) at 10uM” value is 6.41%.

As to `CCN1CCN(c2ccc(S(=O)(=O)N3CCOCC3)cc2NC(=O)/C=C/c2ccc(C)cc2)CC1`, the “hERG current change (%, negative = inhibition) at 10uM” value was -46%.

With `COc1ccc(S(=O)(=O)N2CCC(N3CCN(Cc4ccccc4)CC3)CC2)cc1.O=C(O)C(=O)O`, the “hERG current change (%, negative = inhibition) at 10uM” value is given as -39.2%.

As to `COc1ccc(CN2CCCCCC2)cc1`, the “hERG current change (%, negative = inhibition) at 10uM” value was found to be -10.9%.

In the case of `Cc1ccc(-c2c[n+](CC(=O)Nc3nc(-c4ccc(F)cc4)cs3)c3n2CCC3)cc1.[Cl-]`, the “hERG current change (%, negative = inhibition) at 10uM” value is listed as -74.2%.

`Cc1ccc(SCCNC(=O)c2ccccc2)cc1`: the “hERG current change (%, negative = inhibition) at 10uM” value was determined as -0.806%.

As for `CC/C(=N\NC(=O)c1c[nH]c2ccccc12)c1cccs1`, the “hERG current change (%, negative = inhibition) at 10uM” value is recorded as 10.9%.

Regarding `CCOC(=O)C1(CCOc2ccccc2)CCN(Cc2cc(OC)c(O)cc2Cl)CC1`, the “hERG current change (%, negative = inhibition) at 10uM” value is recorded as -69.2%.

As for `O=C(CN1CCC(C(=O)c2ccc(F)cc2)CC1)Nc1ccc(F)cc1`, the “hERG current change (%, negative = inhibition) at 10uM” value is recorded as -64.7%.

As to `O=C1c2ccccc2C(=O)N1CCCCSc1nnc2c(Cl)cc(Cl)cn12`, the “hERG current change (%, negative = inhibition) at 10uM” value was -80.2%.

Consider `COC(=O)[C@@]1(Cc2ccc(F)cc2)[C@H]2c3cc(C(=O)N(C)C)n(Cc4ccccc4)c3C[C@H]2CN1C(=O)c1ccccc1`, for which the “hERG current change (%, negative = inhibition) at 10uM” value was -13.3%.

On to `CCOc1ccc(-n2c(CC)nc3ccccc3c2=O)cc1`, for which the “hERG current change (%, negative = inhibition) at 10uM” value was found to be 1.33%.

As to `COCCn1c(=NC(=O)CSCC(=O)N2CCOCC2)sc2cc(C)ccc21`, the “hERG current change (%, negative = inhibition) at 10uM” value was -14.8%.

Turning to `O=C(Cn1nnc(-c2ccccc2)n1)Nc1cccc(S(=O)(=O)N2CCCC2)c1`, the “hERG current change (%, negative = inhibition) at 10uM” value is -2.26%.

Turning to `CCN(CC)Cc1c(C(=O)N2CCc3ccccc3C2)nc2ccc(Cl)cn12`, the “hERG current change (%, negative = inhibition) at 10uM” value came out at -13.1%.

`Cc1nc(SCC(=O)NCc2ccco2)c2c(C)c(C)sc2n1`: the “hERG current change (%, negative = inhibition) at 10uM” value is recorded as -2.85%.

`CCn1cc(C(=O)NCc2cccnc2)c(=O)c2cc(F)c(N3CCN(C(=O)c4ccco4)CC3)cc21`: the “hERG current change (%, negative = inhibition) at 10uM” value was -37.6%.

Regarding `CC(=O)N(CCc1cccc(C)c1)Cc1cc2cc(C)ccc2[nH]c1=O`, the “hERG current change (%, negative = inhibition) at 10uM” value is -5.71%.

As for `O=C(NC1CCCCC1)C(c1ccccn1)N(C(=O)c1csnn1)c1ccccc1` (centres unmarked), the “hERG current change (%, negative = inhibition) at 10uM” value is on record as 1.6%.

In the case of `CC(NCc1ccccc1)C1COc2ccccc2O1` (centres unmarked), the “hERG current change (%, negative = inhibition) at 10uM” value is reported as 2.12%.

For the compound `O=C(CN1CCN(S(=O)(=O)N2CCCCCC2)CC1)Nc1ccc(F)cc1`, the “hERG current change (%, negative = inhibition) at 10uM” value was -74.9%.

For the compound `CNC(=O)Nc1cc(C(F)(F)F)cc(C(F)(F)F)c1`, the “hERG current change (%, negative = inhibition) at 10uM” value is given as 14.3%.

`CCOc1ccc(Br)cc1S(=O)(=O)Nc1ccc(C(=O)OCC(=O)N(C)c2ccccc2)cc1`: the “hERG current change (%, negative = inhibition) at 10uM” value was 12.7%.

For the compound `CC1CCN(CC(=O)Nc2ccccc2Sc2ccccc2)CC1`, the “hERG current change (%, negative = inhibition) at 10uM” value is reported as -5.71%.

Regarding `COc1ccc(CC(=O)NCCS(=O)(=O)N2CCN(c3ccccc3OC)CC2)cc1`, the “hERG current change (%, negative = inhibition) at 10uM” value is -17.1%.

In the case of `CNC(=O)CSc1nnc(-c2cccnc2)n1-c1ccc(C)cc1`, the “hERG current change (%, negative = inhibition) at 10uM” value is listed as 13.6%.

For the compound `O=C(Oc1ccc(/C=N/NC(=O)c2ccccn2)cc1)c1cccc(Br)c1`, the “hERG current change (%, negative = inhibition) at 10uM” value was 11.4%.

Turning to `C/C=C/c1ccc(OCCCCOc2ccc(OC)cc2)c(OC)c1`, the “hERG current change (%, negative = inhibition) at 10uM” value was -7.09%.

As to `COc1ccc(OC)c(NC(=O)CSc2nnc(C3CCCCC3)o2)c1`, the “hERG current change (%, negative = inhibition) at 10uM” value worked out at -19%.

Regarding `CC(=O)c1ccc2noc(-c3cccc(F)c3)c2c1`, the “hERG current change (%, negative = inhibition) at 10uM” value was 2.79%.

`COC(=O)CCNCCSc1nnc(-c2ccco2)n1Cc1ccccc1.O=C(O)C(=O)O`: the “hERG current change (%, negative = inhibition) at 10uM” value is recorded as -64.5%.

As to `COc1ccc(C(CCN2CCN(c3ccccc3)CC2)c2c(O)cc(OC)cc2OC)cc1` (centres unmarked), the “hERG current change (%, negative = inhibition) at 10uM” value is listed as -30.5%.

In the case of `Cc1cc2ccc3ccccc3c2cc1CN(C)C.Cl`, the “hERG current change (%, negative = inhibition) at 10uM” value was -51.9%.

For `O=C(Nc1ccc(Cl)cc1)c1ccc(CN2CCc3ccccc3C2)cc1`, the “hERG current change (%, negative = inhibition) at 10uM” value came out at 13.7%.

For the origin of these results see publication PMC4336329 (PLoS ONE, 2015).
